In PubChem BioAssay (EPA / NIEHS):
Active and inactive are the calls of the source. The calls were made as follows: active = hit-call score of the fitted dose curve at least 0.9, where 1 is the maximum; inactive = score below 0.9.

Key:
[1] = read-out: Plasminogen activator inhibitor-1 (PAI1), SERPINE1 (gene 5054); assay: BSK_hDFCGF_PAI1: BioMAP Diversity Plus: hDFCGF Assay for Plasminogen activator inhibitor-1 (PAI1) Biomarker Activity (AID 2283066); details: primary human foreskin fibroblasts; actives raise or lower the signal
Outline: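 PAI-1 levels, determined by ELISA, served as the endpoint in human foreskin fibroblast cultures exposed to compound for 24 h, with DMSO as baseline.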

[2] = read-out: Intercellular Adhesion Molecule 1 (ICAM1), ICAM1 (gene 3383); assay: BSK_KF3CT_ICAM1: BioMAP Diversity Plus: KF3CT Assay for Intercellular Adhesion Molecule 1 (ICAM1) Biomarker Activity (AID 2283067); details: primary human keratinocytes with fibroblasts; actives raise or lower the signal
Outline: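 Human keratinocyte–foreskin fibroblast co-culture was treated for 24 h. Cell-surface ICAM-1 was quantified by ELISA, fitted bidirectionally relative to DMSO. Cytotoxicity was checked in parallel cultures by SRB total-protein staining.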

[3] = read-out: Interferon-gamma inducible Protein 10 (IP10), CXCL10 (gene 3627); assay: BSK_KF3CT_IP10: BioMAP Diversity Plus: KF3CT Assay for Interferon-gamma inducible Protein 10 (IP10) Biomarker Activity (AID 2283068); details: primary human keratinocytes with fibroblasts; actives raise or lower the signal
Outline: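 In a primary skin co-culture of keratinocytes and fibroblasts, IP-10 is quantified by ELISA at 24 h after dosing. SRB staining of parallel wells monitors overt toxicity. Curves are fitted both directions against DMSO.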

[4] = BSK_KF3CT_SRB: Viability Assessment in the BioMAP Diversity Plus: KF3CT Assay (AID 2283069); details: primary human keratinocytes with fibroblasts;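 also: total protein by sulforhodamine B staining as a cytotoxicity measure; fitted for both signal gain and loss against DMSO baseline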
Outline: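 Human keratinocyte and foreskin fibroblast co-culture exposed to chemical for 24 h. Total protein measured in parallel cultures by 0.1% sulforhodamine B staining after 10% TCA fixation, read at 560 nm; bidirectional fit relative to DMSO.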

[5] = read-out: Interleukin-1 alpha (IL1a), IL1A (gene 3552); assay: BSK_KF3CT_IL1a: BioMAP Diversity Plus: KF3CT Assay for Interleukin-1 alpha (IL1a) Biomarker Activity (AID 2283070); details: primary human keratinocytes with fibroblasts; actives raise or lower the signal
Outline: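 Primary human keratinocyte plus foreskin fibroblast co-culture, dosed and measured at 24 h in 96-well plates. IL-1a level quantified by ELISA; bidirectional fit relative to DMSO.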

[6] = read-out: TIMP metallopeptidase inhibitor 2 (TIMP2), TIMP2 (gene 7077); assay: BSK_KF3CT_TIMP2: BioMAP Diversity Plus: KF3CT Assay for TIMP metallopeptidase inhibitor 2 (TIMP2) Biomarker Activity (AID 2283071); details: primary human keratinocytes with fibroblasts; actives raise or lower the signal
Outline: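 Keratinocyte–fibroblast co-culture, 24 h exposure; TIMP-2 ELISA, DMSO-normalised bidirectional fit. Parallel SRB (0.1%, TCA-fixed, 560 nm) total-protein staining gauges cytotoxicity.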

[7] = read-out: Transforming growth factor beta 1 (TGFb1), TGFB1 (gene 7040); assay: BSK_KF3CT_TGFb1: BioMAP Diversity Plus: KF3CT Assay for Transforming growth factor beta 1 (TGFb1) Biomarker Activity (AID 2283072); details: primary human keratinocytes with fibroblasts; actives raise or lower the signal
Outline: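 Signal changes in either direction, relative to DMSO, define activity here. TGF-b1 is read by ELISA from a human keratinocyte-fibroblast co-culture 24 h post-dose.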

[8] = read-out: C-C motif chemokine 2 (Homo sapiens) (UniProt P13500); assay: BSK_KF3CT_MCP1: BioMAP Diversity Plus: KF3CT Assay for Monocyte Chemoattractant Protein 1 (MCP1/CCL2) Biomarker Activity (AID 2283073); details: primary human keratinocytes with fibroblasts; actives raise or lower the signal
Outline: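 Human keratinocyte–foreskin fibroblast co-culture; MCP-1 measured by ELISA 24 h after dosing. Bidirectional fit vs DMSO; cytotoxicity tracked by SRB total protein in parallel cultures.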

[9] = read-out: Matrix Metallopeptidase 9 (MMP9), MMP9 (gene 4318); assay: BSK_KF3CT_MMP9: BioMAP Diversity Plus: KF3CT Assay for Matrix Metallopeptidase 9 (MMP9) Biomarker Activity (AID 2283074); details: primary human keratinocytes with fibroblasts; actives raise or lower the signal;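 as to AC50: MMP9 protein level quantified by ELISA in the co-culture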
Outline: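 Human keratinocyte and foreskin fibroblast co-culture exposed to chemicals for 24 h; MMP9 biomarker measured by ELISA, bidirectional fitting relative to DMSO; cytotoxicity tracked by SRB total protein staining in parallel cultures.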

[10] = read-out: urokinase plasminogen activator (uPA), PLAU (gene 5328); assay: BSK_KF3CT_uPA: BioMAP Diversity Plus: KF3CT Assay for urokinase plasminogen activator (uPA) Biomarker Activity (AID 2283075); details: primary human keratinocytes with fibroblasts; actives raise or lower the signal
Outline: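 Primary human keratinocyte/foreskin fibroblast co-culture exposed to chemical; uPA measured by ELISA at 24 h. Bidirectional fit versus DMSO, with parallel SRB total-protein staining for cytotoxicity.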

CD40, CD40 (gene 958) = assay: BSK_LPS_CD40: BioMAP Diversity Plus: LPS Assay for CD40 Biomarker Activity (AID 2283076); details: primary human HUVEC with PBMC; actives raise or lower the signal
Outline: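 HUVEC plus PBMC co-culture stimulated with LPS; CD40 quantified by ELISA 24 h after compound dosing. Fitting was bidirectional relative to DMSO. SRB staining of parallel cultures flagged overt cytotoxicity.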

[11] = read-out: E-selectin (Homo sapiens) (UniProt P16581); assay: BSK_LPS_Eselectin: BioMAP Diversity Plus: LPS Assay for Eselectin Biomarker Activity (AID 2283077); details: primary human HUVEC with PBMC; actives raise or lower the signal
Outline: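 Human umbilical vein endothelial cells co-cultured with PBMC under LPS stimulation; cell-surface E-selectin measured by ELISA 24 h after dosing. Change in either direction versus DMSO, with SRB total-protein staining in parallel cultures for cytotoxicity.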

[12] = read-out: Interleukin-8 (IL8), CXCL8 (gene 3576); assay: BSK_LPS_IL8: BioMAP Diversity Plus: LPS Assay for Interleukin-8 (IL8) Biomarker Activity (AID 2283078); details: primary human HUVEC with PBMC; actives raise or lower the signal
Outline: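 Human umbilical vein endothelial cells co-cultured with PBMC, LPS-stimulated, exposed to compound for 24 h. IL-8 quantified by ELISA; fitted in both directions against DMSO, with SRB total-protein staining of parallel cultures for cytotoxicity.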

[13] = BSK_LPS_SRB: Viability Assessment in the BioMAP Diversity Plus: LPS Assay (AID 2283079); details: primary human HUVEC with PBMC;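 also: total protein by sulforhodamine B absorbance as a cytotoxicity measure; measured one day after compound addition; fitted in both directions against DMSO so loss or gain of signal counts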
Outline: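 Co-culture of human umbilical vein endothelial cells and PBMC, read 24 h after dosing. Total protein by 0.1% SRB staining after 10% TCA fixation, absorbance at 560 nm; bidirectional fit against DMSO.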

[14] = read-out: Monocyte Chemoattractant Protein-1 (MCP1), CCL2 (gene 6347); assay: BSK_LPS_MCP1: BioMAP Diversity Plus: LPS Assay for Monocyte Chemoattractant Protein-1 (MCP1) Biomarker Activity (AID 2283081); details: primary human HUVEC with PBMC; actives raise or lower the signal;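 as to AC50: secreted MCP-1 protein quantified by ELISA in culture supernatant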
Outline: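 Human umbilical vein endothelial cells co-cultured with PBMC, LPS-stimulated; secreted MCP-1 measured by ELISA 24 h after compound addition. Bidirectional curve fitting against DMSO baseline; SRB total-protein staining in parallel cultures for cytotoxicity.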

[15] = read-out: Macrophage colony-stimulating factor (MCSF), CSF1 (gene 1435); assay: BSK_LPS_MCSF: BioMAP Diversity Plus: LPS Assay for Macrophage colony-stimulating factor (MCSF) Biomarker Activity (AID 2283083); details: primary human HUVEC with PBMC; actives raise or lower the signal
Outline: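 HUVEC–PBMC co-culture, M-CSF measured by ELISA 24 h after chemical dosing. Fitted in both directions relative to DMSO as negative control; overt cytotoxicity assessed by SRB total-protein staining in parallel cultures.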

[16] = read-out: Tissue Factor, F3 (gene 2152); assay: BSK_LPS_TissueFactor: BioMAP Diversity Plus: LPS Assay for Tissue Factor Biomarker Activity (AID 2283084); details: primary human HUVEC with PBMC; actives raise or lower the signal
Outline: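 Human umbilical vein endothelial cells co-cultured with PBMC were dosed with compound. Cell-surface CD142 was measured by ELISA 24 h later. Activity was fitted bidirectionally against DMSO, with SRB total-protein staining in parallel cultures for cytotoxicity.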

[17] = read-out: Tumor necrosis factor (Homo sapiens) (UniProt P01375); assay: BSK_LPS_TNFa: BioMAP Diversity Plus: LPS Assay for Tumour Necrosis Factor alpha (TNFa) Biomarker Activity (AID 2283085); details: primary human HUVEC with PBMC; actives raise or lower the signal
Outline: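 Primary human vascular co-culture of HUVEC and PBMC; TNFa ELISA 24 h after treatment, analysed as increase or decrease relative to DMSO control.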

[18] = read-out: Interleukin-1 alpha (IL1a), IL1A (gene 3552); assay: BSK_LPS_IL1a: BioMAP Diversity Plus: LPS Assay for Interleukin-1 alpha (IL1a) Biomarker Activity (AID 2283080); details: primary human HUVEC with PBMC; actives raise or lower the signal
Outline: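 Human umbilical vein endothelial cells co-cultured with PBMC and stimulated with LPS; IL-1a measured by ELISA 24 h after dosing. Bidirectional fitting against DMSO; cytotoxicity checked by SRB staining in parallel cultures.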

[19] = BSK_LPS_PGE2: BioMAP Diversity Plus: LPS Assay for Prostaglandin E2 (PGE2) Biomarker Activity (AID 2283082); details: primary human HUVEC with PBMC; actives raise or lower the signal
Outline: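 Endpoint derived from bidirectional curve fitting versus DMSO of ELISA-measured PGE2 in LPS-stimulated human primary vascular co-culture (HUVEC with PBMC) harvested at 24 h.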

Measured: AC50

Chain of Tumor necrosis factor (Homo sapiens) (P01375 whole entry, looked up): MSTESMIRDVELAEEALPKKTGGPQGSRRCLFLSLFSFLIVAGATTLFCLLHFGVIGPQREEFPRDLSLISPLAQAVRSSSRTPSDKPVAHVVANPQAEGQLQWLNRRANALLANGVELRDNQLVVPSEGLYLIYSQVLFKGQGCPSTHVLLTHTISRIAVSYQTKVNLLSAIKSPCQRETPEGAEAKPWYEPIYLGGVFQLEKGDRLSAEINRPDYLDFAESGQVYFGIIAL
Chain of E-selectin (Homo sapiens) (P16581 whole entry, looked up): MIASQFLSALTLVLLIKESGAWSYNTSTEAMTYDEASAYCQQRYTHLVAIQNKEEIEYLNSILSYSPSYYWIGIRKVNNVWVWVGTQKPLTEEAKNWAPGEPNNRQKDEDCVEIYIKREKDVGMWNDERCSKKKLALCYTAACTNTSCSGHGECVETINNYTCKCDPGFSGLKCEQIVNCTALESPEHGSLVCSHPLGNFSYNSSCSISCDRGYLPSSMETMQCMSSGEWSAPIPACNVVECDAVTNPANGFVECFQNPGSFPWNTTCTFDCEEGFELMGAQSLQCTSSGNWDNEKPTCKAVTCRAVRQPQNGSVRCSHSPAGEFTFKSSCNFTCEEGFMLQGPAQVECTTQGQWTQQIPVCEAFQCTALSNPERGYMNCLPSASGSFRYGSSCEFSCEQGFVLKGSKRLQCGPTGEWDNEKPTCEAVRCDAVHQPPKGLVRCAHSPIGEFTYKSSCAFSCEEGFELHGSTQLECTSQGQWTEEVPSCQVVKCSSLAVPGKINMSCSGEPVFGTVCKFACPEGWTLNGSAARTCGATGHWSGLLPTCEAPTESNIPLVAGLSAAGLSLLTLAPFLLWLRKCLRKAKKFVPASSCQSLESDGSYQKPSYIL

CCOC(=O)COc1ccc2c(c1)CC(NCC(O)c1cccc(Cl)c1)CC2 (centres undefined)
active: [1] 31.7 µM | CD40, CD40 (gene 958) 29 µM | [12] 27.4 µM | [13] 28.4 µM | [14] 29.2 µM | [15] 34.5 µM
inactive: [2] | [3] | [4] | [5] | [6] | [7] | [8] | [9] | [10] | [11] | [16] | [17]

Cc1c(-c2cccnc2)c2ccccc2n1CCCCC(=O)O
inactive: [1] | [2] | [3] | [4] | [5] | [6] | [7] | [8] | [9] | [10] | CD40, CD40 (gene 958) | [11] | [12] | [13] | [14] | [15] | [16] | [17]

O=c1[nH]c2ccc(S(=O)CCN3CCC(Cc4ccc(F)cc4)CC3)cc2o1 (centres undefined)
inactive: [1] | [2] | [3] | [4] | [5] | [6] | [7] | [8] | [9] | [10] | CD40, CD40 (gene 958) | [11] | [12] | [13] | [18] | [14] | [15] | [16] | [17]

CCOC(=O)c1ccc(C2CCC(NC[C@H](O)COc3ccc(O)c(NS(C)(=O)=O)c3)CC2)cc1 (some centres undefined)
active: [1] 8.8 µM | [7] 18.7 µM | [9] 27.2 µM | [12] 30.9 µM | [13] 26.1 µM | [18] 29.9 µM | [14] 34.1 µM | [15] 18.7 µM
inactive: [2] | [3] | [4] | [5] | [6] | [8] | [10] | CD40, CD40 (gene 958) | [11] | [19] | [16] | [17]

O=C(O)CCN(C1(C(=O)NO)CCCC1)S(=O)(=O)c1ccc(Oc2ccc(F)cc2)cc1
inactive: [1] | [2] | [3] | [4] | [5] | [6] | [7] | [8] | [9] | [10] | CD40, CD40 (gene 958) | [11] | [12] | [13] | [18] | [14] | [19] | [15] | [16] | [17]

CCCC(=O)OCC
inactive: [1] | [2] | [3] | [4] | [5] | [6] | [7] | [8] | [9] | [10] | CD40, CD40 (gene 958) | [11] | [12] | [13] | [14] | [19] | [15] | [16] | [17]
